Assay [1] concerns TRPC4 beta (transient receptor potential cation channel C4), mouse. As to the kind of experiment: TRPC4 cation channel opening, retest – cell-based, Fluo4 calcium, HEK293 TRPC4beta/mu-opioid, duplicates, 10 µM, confirmation (AID 2426;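 active = fluorescence ratio normalized to control raised more than 50% in primary screen plus both repeat runs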). The note with it: Fluo4 calcium fluorescence, at 10 µM; hits give high values.
The test system of assay [2] is transient receptor potential cation channel C4 beta (TRPC4), mouse. Description: TRPC4 cation channel opening, second retest – cell-based, second round, Fluo4, HEK293 TRPC4beta/mu-opioid, 1 µM, confirmation (AID 2461;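 active = primary screen active and over 50% activation in each of two duplicate runs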). The note with it: Fluo4 calcium fluorescence, at 1 µM; hits give high values.
The subject of assay [3] is TRPC4 (transient receptor potential cation channel C4 beta), mouse. As to the kind of experiment: potentiation of DAMGO EC20 TRPC4 response – cell-based, second round, Fluo-4, HEK293 TRPC4beta/mu-opioid, 1 µM, confirmation (AID 2554;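 active = primary screen hit whose fluorescence ratio, in both repeats, exceeds the weak agonist control mean by 3 SD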). Particulars: DAMGO EC20, Fluo-4 calcium flux, at 1 µM; hits give high values. (Calcium flux is commonly read through the fluorescence of an indicator in the cells.)

Assay [4] concerns TRPC4 beta (transient receptor potential cation channel C4), mouse. Description: potentiation of DAMGO EC20 TRPC4 response – cell-based, Fluo-4, HEK293 TRPC4beta/mu-opioid, confirmation (AID 2555;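 active = primary screen hit whose calcium fluorescence ratio, in both repeats, exceeds the weak agonist control mean by 3 SD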). The note with it: DAMGO EC20, Fluo-4 calcium flux, at 10 µM; hits give high values.
Assay [5] deals with Short transient receptor potential channel 4 (Mus musculus) (UniProt Q9QUQ5). Description: blockers of DAMGO-evoked TRPC4 calcium flux – cell-based, Fluo4, HEK293 TRPC4beta/mu-opioid, confirmation (AID 2636;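 active = calcium signal cut by more than 3 SD below the full-agonist control yet still positive, in both repeats and the earlier primary screen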). The note with it: at 10 µM; hits give high values.
Sequence of Short transient receptor potential channel 4 (Mus musculus) (Q9QUQ5 whole entry, looked up): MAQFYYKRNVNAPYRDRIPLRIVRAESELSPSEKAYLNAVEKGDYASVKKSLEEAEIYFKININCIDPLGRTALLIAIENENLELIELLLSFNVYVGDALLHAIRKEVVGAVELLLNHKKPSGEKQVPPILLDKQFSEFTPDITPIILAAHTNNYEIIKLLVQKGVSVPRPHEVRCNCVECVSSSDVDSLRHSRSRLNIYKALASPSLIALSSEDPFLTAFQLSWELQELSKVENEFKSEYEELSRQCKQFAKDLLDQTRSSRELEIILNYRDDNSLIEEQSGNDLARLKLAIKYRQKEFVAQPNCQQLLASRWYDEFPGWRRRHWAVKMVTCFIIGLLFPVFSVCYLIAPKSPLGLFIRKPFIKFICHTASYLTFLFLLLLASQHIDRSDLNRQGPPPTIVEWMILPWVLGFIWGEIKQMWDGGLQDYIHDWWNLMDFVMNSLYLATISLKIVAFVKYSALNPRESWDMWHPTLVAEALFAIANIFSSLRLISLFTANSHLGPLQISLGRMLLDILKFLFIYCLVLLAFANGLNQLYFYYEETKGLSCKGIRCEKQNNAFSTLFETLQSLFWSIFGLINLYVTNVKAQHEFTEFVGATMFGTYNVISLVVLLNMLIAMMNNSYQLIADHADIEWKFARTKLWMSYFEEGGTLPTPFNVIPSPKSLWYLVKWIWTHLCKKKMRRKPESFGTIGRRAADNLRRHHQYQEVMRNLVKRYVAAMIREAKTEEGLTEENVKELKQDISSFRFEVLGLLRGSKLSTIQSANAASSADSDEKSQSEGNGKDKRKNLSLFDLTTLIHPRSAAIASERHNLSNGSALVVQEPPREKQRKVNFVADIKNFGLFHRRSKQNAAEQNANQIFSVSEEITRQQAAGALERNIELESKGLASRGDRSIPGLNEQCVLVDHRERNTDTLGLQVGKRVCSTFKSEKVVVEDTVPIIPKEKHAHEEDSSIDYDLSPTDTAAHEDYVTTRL
Assay [6] has the same target. Description: blockers of DAMGO-evoked TRPC4 calcium flux – cell-based, second round, Fluo4, HEK293 TRPC4beta/mu-opioid, 1 µM, confirmation (AID 2637;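 active = calcium signal ratio cut to more than 3 SD under the fully stimulated control mean yet still positive, in both repeats and the primary screen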;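 as to inhibition: percent of integrated ratio relative to wells lacking test compound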). Particulars: at 1 µM; hits give high values.
Assay [7] shares this target. Description: calcium entry via TRPC4 opening agents – cell-based, HEK293 TRPC4/mu-opioid, Fluo-4 calcium, dose response (AID 434937;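 active = primary screen activator hit with a dose response curve and TRPC4 channel activation at any tested dose; inactive = no activation, no dose response, or not a primary hit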).
For assay [8] the target is unchanged. Description: potentiation of DAMGO-evoked TRPC4 calcium signal – cell-based, HEK293 TRPC4/mu-opioid, Fluo-4 calcium, EC20 DAMGO, dose response (AID 434941).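 Also: calcium entry triggered by an EC20 dose of DAMGO at the co-expressed mu-opioid receptor.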
Assay [9] addresses Short transient receptor potential channel 6 (Mus musculus) (UniProt Q61143). As to the kind of experiment: TRPC6 blockade by TRPC4 inhibitor hits – cell-based, HEK293, membrane potential dye, duplicate, selectivity assay for TRPC4 inhibitor project, confirmation (AID 434948;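 active = active in primary screen and both duplicates, each dropping signal beyond three positive-control SD with fluorescence still positive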). Particulars: HEK293 TRPC6, membrane potential dye fluorescence, at 10 µM, stimulated with maximal-effect acetylcholine; hits give high values.

Assay [10] has the same target. As to the kind of experiment: TRPC6 opening by TRPC4 activator hits – cell-based, HEK293, membrane potential dye, duplicate, selectivity assay for TRPC4 activator project, confirmation (AID 434950;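 active = membrane potential signal rise above negative control mean plus 3 SD in both duplicates, also active in the earlier TRPC4 screen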). The note with it: HEK293 TRPC6, membrane potential fluorescence, at 10 µM; activation: hits give high values; outcome: activation.
Assay [11] has the same target. Description: positive modulators of mouse TRPC6 channel – HEK293 cells, membrane potential dye, duplicate, selectivity assay for TRPC4 potentiator project, confirmation (AID 434952;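 active = compound raising the membrane signal above positive-control mean plus 3 SD in both repeats, and a primary screen hit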). Particulars: HEK293 TRPC6, membrane potential dye fluorescence, at 10 µM, maximal acetylcholine added after compound; hits give high values.
Assay [12] concerns the target Short transient receptor potential channel 4 (Mus musculus) (UniProt Q9QUQ5). As to the kind of experiment: calcium flux activators in TRPC4/5HT1a cells, counter-screen for TRPC4 activator project, cell-based, second counter screen, HEK293 TRPC4/5HT1a, Fluo-4 (AID 434977;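 active = calcium signal rise above buffer-control mean plus 5 SD in both duplicates, and also a hit in the primary screen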). Particulars: Fluo-4 calcium flux, at 10 µM; hits give high values.
Assay [13] in a line: serotonin-gated TRPC4 signal block – cell-based, second counter screen, HEK293 TRPC4/5HT1a, Fluo-4, counter-screen for TRPC4 inhibitor project, confirmation (AID 434978;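 active = primary screen active whose calcium signal fell more than 3 SD beyond the full-serotonin control mean in both duplicate plates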;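 as to outcome: serotonin given first at submaximal then at maximal dose after compound preincubation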). Particulars: Fluo-4 calcium flux, at 10 µM, serotonin added to trigger calcium flux; hits give high values. In general terms: The purpose of a counterscreen is to sort out artefacts and off-target activity.
For assay [14], the system named is TRPC4 (mouse), co-expressed with 5HT1a in HEK293. Description: enhancement of serotonin-evoked TRPC4 response – cell-based, second counter screen, HEK293 TRPC4/5HT1a, Fluo-4, counter-screen for TRPC4 potentiator project, confirmation (AID 434979;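 active = signal rise over 3 SD above mean of control wells given weak agonist, in both repeats and first screen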). Particulars: Fluo-4 calcium flux, at 10 µM, serotonin added at its EC20 dose; hits give high values.
A short description of assay [15]: nonspecific calcium rise without TRPC4 – cell-based, HEK293 mu-opioid receptor line, counter-screen for TRPC4 activator project, confirmation (AID 449723;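 active = hit in primary screen, with calcium signal over 5 SD above buffer well mean in both duplicates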;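 also: counter screen cells carry the mu-opioid receptor alone and lack TRPC4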). Particulars: HEK293 mu-opioid cells, Fluo-4 calcium fluorescence, at 10 µM; hits give high values.
Assay [16] is described as follows: nonspecific potentiation of DAMGO calcium response – cell-based, HEK293 mu-opioid receptor line, counter-screen for TRPC4 allosteric potentiator project, confirmation (AID 449724;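 active = calcium signal rise more than 3 SD above the low-dose agonist control mean, in both duplicate plates and the primary screen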;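 also: HEK293 cells carrying mu-opioid receptor only with no TRPC4 channel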). The note with it: HEK293 mu-opioid receptor cells, Fluo-4 calcium flux, at 10 µM, compound added before EC20 DAMGO stimulus; hits give high values.

Structures are written as SMILES. For part of these data: Measured potencies and affinities stand elsewhere. Active and inactive are the calls of the source.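 The calls were made as follows, unless noted: active = earlier screen potentiator hit that boosts the TRPC4 ion channel at some dose, with a dose response; inactive = no potentiation, no dose response, or not a prior hit.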

Sequence of Short transient receptor potential channel 6 (Mus musculus) (Q61143 whole entry, looked up): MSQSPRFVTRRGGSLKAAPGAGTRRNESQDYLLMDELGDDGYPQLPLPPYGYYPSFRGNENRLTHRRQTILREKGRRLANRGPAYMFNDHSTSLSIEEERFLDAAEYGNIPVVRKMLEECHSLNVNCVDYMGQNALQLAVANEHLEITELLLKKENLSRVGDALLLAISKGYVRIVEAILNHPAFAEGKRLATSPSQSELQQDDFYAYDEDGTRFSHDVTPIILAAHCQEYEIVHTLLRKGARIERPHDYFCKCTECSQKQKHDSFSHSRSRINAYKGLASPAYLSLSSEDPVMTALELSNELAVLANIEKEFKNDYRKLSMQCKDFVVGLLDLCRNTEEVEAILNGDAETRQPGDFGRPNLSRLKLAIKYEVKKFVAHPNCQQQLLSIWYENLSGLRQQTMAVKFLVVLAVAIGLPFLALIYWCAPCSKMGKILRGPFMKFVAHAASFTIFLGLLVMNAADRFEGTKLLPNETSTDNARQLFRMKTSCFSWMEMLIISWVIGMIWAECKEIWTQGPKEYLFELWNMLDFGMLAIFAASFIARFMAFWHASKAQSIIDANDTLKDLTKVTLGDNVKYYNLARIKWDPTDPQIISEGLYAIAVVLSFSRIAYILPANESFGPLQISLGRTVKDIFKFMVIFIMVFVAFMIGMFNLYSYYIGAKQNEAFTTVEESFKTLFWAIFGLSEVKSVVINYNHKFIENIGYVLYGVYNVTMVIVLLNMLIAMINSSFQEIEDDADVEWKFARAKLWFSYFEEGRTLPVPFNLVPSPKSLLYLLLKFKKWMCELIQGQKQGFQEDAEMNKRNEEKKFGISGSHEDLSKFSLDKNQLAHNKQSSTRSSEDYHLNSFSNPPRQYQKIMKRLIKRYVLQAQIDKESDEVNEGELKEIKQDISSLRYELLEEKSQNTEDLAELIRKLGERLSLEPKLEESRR

Take `CCN(C(=O)c1c(-c2ccccc2Cl)noc1C)C1CCCCC1`: the outcome in assay [1], in [2], in [3], in [4], in [6] and in [7] was inactive. For the same molecule, the result in [8], in assay [9], in [10], in assay [11], in assay [12] and in [14] was inactive. Moreover, the outcome in assay [15] and in assay [16] was inactive. For the same molecule, the inhibition – broadly, the drop in the measured response relative to a control, in per cent – is 71% (active) in [5] and 38.5% (active) in assay [13].
Consider `CCc1cc(C(c2cccc(OC)c2)N2CCOCC2)c(NC(=O)c2ccccc2)s1` (stereo not given), for which the outcome in assay [1], in assay [2], in [3], in [4], in [6] and in assay [7] was inactive. Moreover, the result in [8], in [9], in [10], in assay [11], in assay [12] and in [14] was inactive. Also, the outcome in assay [15] and in assay [16] was inactive. Moreover, the inhibition was 62% (active) in [5] and 28% (active) in [13].
On to `N#Cc1cccc2c1-c1ccccc1/C2=N/NC(N)=O`, for which the result in [1], in assay [2], in assay [3], in assay [4], in assay [7] and in [8] was inactive. The result in assay [9], in assay [10], in assay [11], in [12], in assay [14] and in [15] was inactive. Further, the result in [16] was inactive. The inhibition is 86% (active) in assay [5], 81% (active) in assay [6] and 19.9% (active) in assay [13].
Consider `COc1ccc(C)cc1N(C(=O)c1snc(C(N)=O)c1N)C(C(=O)NC1CCCC1)c1ccc(F)cc1` (stereo not given), for which the result in [1], in [2], in assay [3], in assay [4], in assay [7] and in [8] was inactive. Besides, the outcome in assay [9], in assay [10], in [11], in assay [12], in assay [14] and in assay [15] was inactive. In addition, the outcome in [16] was inactive. The inhibition is 91% (active) in assay [5], 67% (active) in assay [6] and 41.2% (active) in assay [13].
`COCCn1c(SCC(=O)c2ccccc2)nc2ccccc2c1=O`: the result in [1], in assay [2], in assay [3], in assay [4], in assay [7] and in [8] was inactive. Moreover, the outcome in [9], in assay [10], in [11], in assay [12], in [14] and in assay [15] was inactive. Moreover, the outcome in [16] was inactive. Further, the values for the inhibition in [5], in assay [6] and in assay [13] were 91% (active), 48% (active) and 20.4% (active), respectively.
For `CC(C)(C)Cc1nc2ccccc2n1CCc1ccccc1`, the result in [1], in assay [2], in [3], in assay [4], in assay [7] and in assay [8] was inactive. For the same molecule, the call in assay [9], in assay [10], in assay [11], in assay [12], in assay [14] and in assay [15] was inactive. Further, in assay [16], the outcome was inactive. The inhibition in assay [5] was 82% (active); in assay [6], 64% (active); in [13], 17.2% (active).
Consider `O=C(CCCSc1nc2ccccc2[nH]1)NCc1ccccc1Cl`, for which the result in [1], in [2], in assay [3], in assay [4], in [7] and in assay [8] was inactive. Moreover, the result in assay [9], in assay [10], in assay [11], in assay [12], in [14] and in [15] was inactive. Besides, the result in assay [16] was inactive. For the same molecule, the inhibition in assay [5] is 88% (active); in assay [6], 46% (active); in assay [13] it was 27.7% (active).
For `CCCOc1cccc(C(=O)NCCNC(=O)c2ccco2)c1`, the result in assay [1], in assay [2], in [3], in [4], in [5] and in assay [6] was inactive. For the same molecule, the result in assay [7], in [8], in [9], in assay [10], in assay [11] and in assay [12] was inactive. Besides, the result in assay [13], in assay [14], in assay [15] and in assay [16] was inactive.
As to `Fc1cccc(Nc2c3c(nc4ccccc24)CCC3)c1`, the outcome in [1], in assay [2], in [3], in assay [4], in [6] and in [7] was inactive. The outcome in assay [8], in assay [9], in assay [10], in assay [11], in [12] and in assay [14] was inactive. Further, the outcome in assay [15] and in assay [16] was inactive. Also, the values for the inhibition in assay [5] and in assay [13] were 96% (active) and 14.9% (active), respectively.
As to `N/C(Cc1cccc2ccccc12)=N\OC(=O)c1cccs1`, the outcome in assay [1], in assay [2], in assay [3], in [4], in assay [7] and in assay [8] was inactive. The result in [9], in assay [10], in assay [11], in assay [12], in [13] and in [14] was inactive. Further, the result in assay [15] and in assay [16] was inactive. The results for the inhibition in [5] and in [6] were 54% (active) and 55% (active), respectively.
For `CCOC(=O)C1(CCOC)CCN(C(C)CCc2ccc(OC)cc2)CC1` (stereo not given), the outcome in [1], in assay [2], in assay [3], in assay [4], in [6] and in [7] was inactive. The result in assay [8], in [9], in [10], in assay [11], in assay [12] and in [13] was inactive. In addition, the result in assay [14], in assay [15] and in assay [16] was inactive. The inhibition in assay [5] was 75% (active).
Take `CCc1ccc2nc3nc(C)cc(C)c3c(N)c2c1`: the outcome in assay [1], in assay [2], in [3], in assay [4], in assay [7] and in assay [8] was inactive. Besides, the molecule was called inactive in assay [10], in [11], in [12], in assay [14], in assay [15] and in assay [16]. Besides, the inhibition in assay [5] is 96% (active); in assay [6], 41% (active); in [9], 27% (active); in assay [13], 15.6% (active).
As to `Cc1cccc(-n2nc(C)c3c(C(=O)O)cc(-c4cccs4)nc32)c1`, the outcome in assay [1], in assay [2], in assay [3], in [4], in [6] and in assay [7] was inactive. The outcome in assay [8], in assay [9], in assay [10], in [11], in assay [12] and in assay [14] was inactive. Also, the outcome in [15] and in assay [16] was inactive. For the same molecule, the inhibition was 89% (active) in assay [5] and 28.2% (active) in assay [13].
Turning to `CCOc1ccc2[nH]c3c(N4CCN(c5ccccn5)CC4)ncnc3c2c1`, the result in [1], in assay [2], in assay [3], in assay [4], in [6] and in assay [7] was inactive. Besides, the result in assay [8], in [9], in [10], in [11], in assay [12] and in assay [13] was inactive. The outcome in [14], in assay [15] and in [16] was inactive. Also, the inhibition in [5] is 83% (active).
Take `CCC(O)C1CCN(Cc2cn(-c3ccc(OC)cc3)nc2-c2cccc(F)c2)CC1` (stereo not given): the result in assay [1], in [2], in assay [3], in assay [4], in assay [6] and in assay [7] was inactive. Moreover, the result in assay [8], in [9], in assay [10], in [11], in [12] and in assay [13] was inactive. For the same molecule, the result in assay [14], in [15] and in assay [16] was inactive. For the same molecule, the inhibition in assay [5] was 98% (active).

The values above are taken from PubChem BioAssay.
